In PubChem BioAssay AID1159580 (chemical genetic matrix, 2015):
Out of some 5,500 compounds screened, about 2,000 (36%) were called active. Inconclusive results (about 18%) are left out. Cut-off read from the data, not from the text of the source: active = normalized growth mostly below about 0.91 (no sharp cut-off); inconclusive = no clear call, values can overlap the other calls; inactive = mostly above about 0.92. This is one part of the list.

Experiment: chemical genetic growth profiling, strain panel (AID 1159580);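 note: tested at 20 µM; growth read once vehicle control cultures reached saturation at 30 °C; 1 = growth at the plate median or of vehicle wells; lower values mean less growth of the strain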
Settings: S. cerevisiae deletion strains, growth OD
[1] = locus YAL040C, strain CLN3, hits give low values
[2] = locus YDR150W, strain NUM1, hits give low values
[3] = locus YER002W, strain NOP16, hits give low values
[4] = locus YNL175C, strain NOP13, hits give low values
[5] = locus YNL197C, strain WHI3, hits give low values
[6] = locus YNL224C, strain SQS1, hits give low values
[7] = locus YOR083W, strain WHI5 (second series), hits give low values
[8] = locus YPL055C, strain LGE1, hits give low values
[9] = locus YPL241C, strain CIN2, hits give low values
[10] = locus YCL061C, strain MRC1 (second series), hits give low values
[11] = locus YDR363W, strain ESC2, hits give low values
[12] = locus YGR229C, strain SMI1, hits give low values
[13] = locus YMR263W, strain SAP30, hits give low values
[14] = locus YMR307W, strain GAS1, hits give low values

Measured: normalized growth

NC(CCCCCP(=O)(O)O)C(=O)O (stereo unspecified)
inactive: [1] 0.977 | [2] 0.989 | [3] 0.973 | [4] 1 | [5] 0.992 | [6] 1.01 | [7] 0.983 | [8] 0.999 | [9] 0.98

CCCCCCCCCCCCCCCCCCNC(=O)OCC(COP(=O)([O-])OCC[n+]1ccsc1)OC (stereo unspecified)
inactive: locus YAL013W, strain DEP1, hits give low values 0.983 | [1] 1 | [10] 1 | [11] 1.03 | [3] 1.01 | [12] 0.936 | [13] 1 | [14] 0.968 | [4] 1.03 | [5] 1.06 | [6] 1.03 | [7] 1.01 | [8] 1.04 | [9] 1.01

CCCCCCCCCCCCCCCCCC(=O)NCC(COP(=O)([O-])OCC[N+](C)(C)C)OCC (stereo unspecified)
active: [1] 0.0918 | [10] 0.0501 | [2] 0.0538 | [11] 0.0807 | [3] 0.0757 | [12] 0.0622 | locus YJR075W, strain HOC1, hits give low values 0.0689 | [13] 0.0519 | [14] 0.0635 | locus YNL128W, strain TEP1, hits give low values 0.0936 | locus YNL153C, strain GIM3, hits give low values 0.0918 | [4] 0.0883 | [5] 0.0927 | [6] 0.0836 | [7] 0.116 | [9] 0.0483

CCCCCCCCCCCCCCCC(=O)NCC(COP(=O)([O-])OCC[N+](C)(C)C)OCC (stereo unspecified)
inactive: locus YGR078C, strain PAC10, hits give low values 0.971
active: [1] 0.322 | [10] 0.155 | [2] 0.0974 | [11] 0.165 | [3] 0.0938 | [13] 0.619 | [4] 0.0862 | [5] 0.373 | [6] 0.151 | [7] 0.223 | [8] 0.109
